In all, about 53,000 sequences went through this assay and about 3,700 (7%) were called active. Shown is part of a subset that was picked to be rich in actives. Values without a mark were called inactive.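 Rule for the calls: active = gene knockdowns whose robust z-score for IL-1 alpha signal is at least 2 or at most -2, so actives lie on both sides; inactive = the rest.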

The test is described as follows: Components of the Cytosolic LPS Sensing Pathway: Gene Identification via Genome-wide siRNA Screen.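 Note: robust z of the log signal after scaling to non-targeting control siRNA wells of the plate.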 The following applies: RAW264.7 macrophages, IL-1a HTRF, actives lie on both sides, screened at 100 nM (by protocol), cells primed 5 h with Pam3CSK4 first. The gist of the method:
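Three distinct siRNAs per gene were tested singly at 100 nM in RAW264.7 macrophages. Following Pam3CSK4 priming and 24 hour LipidA transfection, IL-1a secretion was read by HTRF.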
In general terms: TR-FRET usually uses a lanthanide donor and a delayed reading to cut background.
In the case of CGUAGAUGUCCUAGAAUUGTT against Rundc1, the z-score is 1.37.

On to GGAGAAUGCCCUGAUAUAGTT against Hyal5, for which the z-score is 1.56.

With GGACCAUGUUAGAGCAUGCTT against Traf2, the z-score was -2.36 (active).

For the sequence CCGACCAGAAGCUUUAAAGTT against Msrb1, the z-score was 1.05.

On to GCUUCACAGAAGCUUUGUGTT against Ccl4, for which the z-score was -0.156.

Consider GGCCAUGGUUAAACCAUAUTT against Pdcl2, for which the z-score was 0.791.

For GGGAAGCUUUACUUUUUAATT against Mapk4, the z-score is 2.05 (active).

With CCCAUAGCUAAUGAACCAATT against Sntg2, the z-score was -0.604.

For the sequence GCCUUCAUGGGAUUUGUCUTT against Opn1sw, the z-score is -0.498.

For the sequence GUGAUUGGGAACCUGUUUATT against Paqr6, the z-score is -1.35.

With GGUCCAGAUCAGUUGACAGTT against Srsf5, the z-score was 0.812.

For GCAGGGUACUGGCUAAAUATT against Cd40, the z-score is 2.93 (active).

Consider GGUGACAAAAAGUCAAAGATT against Dis3l2, for which the z-score was -0.542.

For GGUCAAGGAAUUAGUGAUUTT against Tctex1d1, the z-score was 0.398.

With GGAAAUAAUGUUACUGACATT against Zfp445, the z-score is -0.178.

As to GGUUUGCAAUAAUUUUCCCTT against Cyp2c66, the z-score was -0.0991.

As to GGUAAACAUGUCUAUGACUTT against Fpr-rs7, the z-score was -2.09 (active).

As for GGGAACAGGAGAAAACGGATT against Bnipl, the z-score is 1.2.

For GGACACAUUCGAAUGAACCTT against Mkrn2, the z-score is 0.0809.

In the case of CCCAUCAAUGCUGUUAAUUTT against Entpd5, the z-score was 0.128.

On to GGAAUGCUUAAAGCUUUAATT against Clasp2, for which the z-score was 0.353.

As for CCAGAUUGUGUUCACGAUGTT against Rasgrf2, the z-score is 0.888.

GGUACGAGUGAUCGUACUUTT against 5330438I03Rik: the z-score was 0.54.

On to GGAUCUCCUGCUUGAACUGTT against Adam33, for which the z-score was 2.79 (active).

For CGCAGAGUUAAUUUCUUGUTT against Rchy1, the z-score is 0.995.

For the sequence GGGCAGUCCGUUUCUUAACTT against Kptn, the z-score was 0.815.

With GGAUAUGCUGUGAAGUAUUTT against Plekhf2, the z-score is 1.68.

GCAGGAUUGCAUAUAUCGGTT against Cspg5: the z-score was -0.672.

GCUUCUGUCAUAAUGAUAUTT against Pramel6: the z-score is -2.33 (active).

In the case of GGAACUGGAUCCUAGGAUATT against Sh3bp5l, the z-score was -1.35.

Turning to GCCCAAGGUAACAACAAGCTT against Rtn4r, the z-score was 1.28.

On to CCUGGACCCAUGAAGUCUUTT against Ahnak, for which the z-score was 0.911.

As to CCAAUUGAAACUCUUUUCCTT against Thada, the z-score was 0.562.

For the sequence GGAAGUAACAUGCUUCUAGTT against Ccdc42, the z-score is 0.75.

For GGUUCCAUGUUCAGAAUUUTT against Alg9, the z-score is 2.04 (active).

For GGAGAUGCUAGAAAUUGUGTT against Hpca, the z-score is -0.909.

As to GGUUUACUGUGAAAAAAGATT against Morc2b, the z-score was 0.0774.

Take GCAUCUCUCUAAUAGCCUUTT against Nop16: the z-score was 1.24.

Regarding GCUUCACUCUCUUCUUUGCTT against Olfr1463, the z-score is -3.05 (active).

Consider GGAUGGUCUGCUAUUACAUTT against Phf7, for which the z-score was 0.832.

For GAAUGCUCUGAGACUUUUATT against Cd300c2, the z-score was -2.48 (active).

For the sequence CCUGGCAUAAGUGGUUUUATT against Zfp82, the z-score was 1.13.

Regarding GCAUGUGACCUCGUCUUGCTT against Apbb2, the z-score was -1.04.

In the case of CUGUAAGGCGGAUAAGACCTT against Pantr1, the z-score is -1.42.

GCACAAGUCUAAACAGCUGTT against Fermt1: the z-score was 0.494.

For the sequence GCCUUCUUGAACUGAAAGATT against Spc24, the z-score is -2.04 (active).

As for CGCCCAUGUACAGAUUUGUTT against Olfr429, the z-score was -2.33 (active).

As to CCCAGAGCAUGCCAUCAACTT against Orm3, the z-score is -0.38.

Consider CCAAAUUGCUUACAUGAUATT against Greb1, for which the z-score is 1.44.

With GGUUUGAGAAAUUGGACAUTT against Pou6f1, the z-score was 3.72 (active).

Take GCCAAUAUUUGUUUUUGAGTT against Ranbp3l: the z-score is 0.0685.

As to GGUUUUAAGCUUGCUUAUGTT against Ucma, the z-score was 0.4.

GCAUACCCUAUUUAGUUUUTT against Gpr33: the z-score was -0.00896.

GGAUACCAUCAUUGAUGUCTT against Dmap1: the z-score was -2.29 (active).

Regarding GGAGGUCACCUUCUCAAACTT against Mrgprf, the z-score was 0.374.

On to CCUCAAAUUAGUGCAGUUATT against Dnah8, for which the z-score was 0.661.

GGAAGAUGGAGAUCAGACGTT against Foxd4: the z-score was -0.498.

Consider UGUAACCAUGGUUACCGUGTT against Olfr1513, for which the z-score was 0.311.

As to GGCACUGGAAAUAAAACCCTT against S100a14, the z-score was -0.766.

Consider “GGCUUAAGCAGACGUGUCATT against Lhx8”, for which the z-score is -2.14 (active).

Take GGACCUGUGUGCUGAGUUGTT against Matn4: the z-score was -1.59.

As for GCAGUACAUAGGACAAUACTT against Ccdc97, the z-score is 0.0835.

GGUGGAGGAACGAAAGUUUTT against Ribc1: the z-score is 0.625.

In the case of GGGUACAACUCUUUGAAGATT against Mnat1, the z-score is 0.535.

With GGUUCUUUUUGCCACAGCCTT against Miga2, the z-score was -2.31 (active).

Take CCAACUGCACUGUCAAACUTT against Tbcc: the z-score is -0.224.

In the case of GGCCAGGACCUAAAUACAATT against Tmem231, the z-score was 3.25 (active).

For GGAUCUACGUAGCAUUUCATT against Mis12, the z-score is 0.237.

In the case of GGUCAUCGAAUCUGGAGUATT against Pyroxd1, the z-score is -0.282.

Turning to GGCUCAGAUCAGAACUACGTT against Inpp4a, the z-score is -0.129.

Turning to GGCCAUCACUAAAUAAUGGTT against Ctdspl2, the z-score is -0.123.

On to GCGUAGGUUACGUUCAAGGTT against Ermard, for which the z-score is 2.74 (active).

GGACAAGAUGAACUUUUCCTT against Pomp: the z-score was -2.85 (active).

As for GGAACUUGAAAUCGUAAUUTT against Magohb, the z-score is -0.121.

As for GGUUUGUGGUGAACUUUCATT against Lgals9, the z-score is 0.707.

On to GGUAUCGACCACAGAUCAUTT against Plxnd1, for which the z-score was 1.77.

In the case of GGUCUAUGCGAUGCUAUACTT against Sarm1, the z-score is -0.508.

Regarding GGUGCCUCAGAGUAAAUAUTT against Cdk2ap1, the z-score was -0.895.

For the sequence CCUGAAUGGACAAACAGGATT against Gm6460, the z-score is -0.193.

Turning to GGAAUGAAAAACCUACAUGTT against Cxcl13, the z-score is 0.453.

Take GGAACAUUUUGGAAAAGACTT against 1300017J02Rik: the z-score was -0.0855.

For GGAUCAGUACCCGUAUUUGTT against Plin2, the z-score was -2.38 (active).

For GGAGUAUAACUAUGGCUUCTT against Mvb12a, the z-score was 0.689.

Consider CGUGGAUAUCAGAAAGCAATT against Cfhr2, for which the z-score is -0.487.

For GGAAAAUGUCCGUAAAAGGTT against Dtx2, the z-score was 0.196.

As to CGUAAUACAAUCCAGUUCATT against Aqr, the z-score was -2.18 (active).

Turning to GGUGAGGAGGAAAUCCUGCTT against Rdh10, the z-score is -1.21.

On to GGCAGAUUGUGAAAAAACUTT against Slc9a6, for which the z-score is -0.503.

As for CCCACUGCCAAGUACAAUGTT against Dmwd, the z-score is 1.44.

For GGAACACUACCGUUUUGGGTT against Ehd2, the z-score is 2.55 (active).

As for GAGUACCAGCUGUUGUUCATT against Olfr392, the z-score is 4.22 (active).

Turning to CCCACUUACUUUUGAUGUUTT against Uba1, the z-score was -0.232.

As to GGCCUACGAGAGGCAAAAATT against Hnf1a, the z-score was -2.05 (active).

GCAGAGCGGGAUUUCAUUCTT against Sh3glb2: the z-score is -1.23.

Take GGUGUCUGGUUCAUAAAGGTT against Lcn4: the z-score was -0.344.

GGACCUGUUUGAUUUGGUGTT against Nf2: the z-score is 0.8.

As for CGAACGAUUGAAGAUUUCUTT against Nat3, the z-score was 2.81 (active).

With GCGACUGACACUAACAGAATT against Poc1a, the z-score was -0.261.

For the sequence CCAAAAGUGGAGAGCGACATT against Cnrip1, the z-score was -1.32.

For GCGCAGCACAGGUUUUGAATT against Klf10, the z-score is -0.217.

CGAAAUUUAACUUGAACAGTT against Toporsl: the z-score is 0.659.

On to GGGACACUACCCUGAUGAUTT against Vmn1r205, for which the z-score is -2.05 (active).

For GGGCCAUACCAUUUGGGUGTT against Wdr38, the z-score is 0.142.

Consider CCUAAAAGUGCCUUACUAATT against Ftdc2, for which the z-score was 0.679.

Take GAGAAACAACAAUUUGGGATT against Gm20815: the z-score is 2.07 (active).

As for “GGAAAGUAACUAAAGGCAATT against Arl8b”, the z-score is 0.274.

As to GGCACAGAUGUUUUGAGAATT against Surf4, the z-score is -0.954.

For GGACAGAUGAAGCUGCAUUTT against S100a4, the z-score was -0.422.

For the origin of these results see PubChem BioAssay AID1508600 (Functional Genomics Laboratory (NCATS/FGL), 2020).
